A short description of assay [1]: inhibitors of TNFa-induced NFkB p65 translocation, primary screen, imaging, HUVEC, MLSMR starter and 10KST1 sets (AID 438;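 active = inhibition above 20% together with a positive visual image hit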;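 note: compound added about 3h40 before a 20 min TNFalpha stimulation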;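 for inhibition: signal is the nuclear over cytoplasmic p65 intensity ratio per well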). Particulars: HUVEC TNFa-induced p65 nuclear translocation; cell count: measured here: nuclei count (cytotoxicity indicator), at 2.08 µM; inhibition: at 2 µM, stronger effect = higher value, 0% TNFa-plus-vehicle, 100% no-TNFa wells.
A short description of assay [2]: inhibitors of mutant huntingtin aggregation, primary screen, imaging, exon1htt(103Q)mCFP cells, high-content imaging (AID 483;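 active = visual image review flags a hit and inhibition of aggregation exceeds 20%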;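 note: compound exposure lasted 3 days before fixation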;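 for nuclei count: percent of the per-plate median nuclei count of sample wells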). Particulars: exon1htt(103Q)mCFP cell line, aggregate imaging, at 2 µM; inhibition of aggregation: stronger effect = higher value; nuclei count: measured here: cell count, toxicity.
A short description of assay [3]: inhibitors of E-selectin induction by TNFa, primary screen, imaging, HUVEC, immunofluorescence, MLSMR starter and 10KST1 sets (AID 487;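 active = visually confirmed hit in the image check and inhibition above 20%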;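 for inhibition: signal is fraction of cell area covered by stained E-selectin grains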;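 for nuclei count: 100% = median nuclei count of all wells on the same plate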). The settings on record: HUVEC TNFalpha-induced E-selectin immunofluorescence imaging, at 2 µM; inhibition: stronger effect = higher value; nuclei count: measured here: cell number, toxicity.
Assay [4] deals with Voltage-gated potassium channel subunit beta-2 (Rattus norvegicus) (UniProt P62483). Put plainly: KvBeta enzyme negative modulators, primary screen, biochemical, NADPH fluorescence (AID 622;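 active = fluorescence slope higher than the sample average by over 3 SD, cut at about -0.22 in these data, passing the limit was not always enough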;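 note: slope of raw intensity against log time taken from 70 to 1610 s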). The settings on record: recombinant KvBeta, 4-cyanobenzaldehyde reduction, at 10 µM, stronger effect = higher value.
Sequence of Voltage-gated potassium channel subunit beta-2 (Rattus norvegicus) (P62483 whole entry, looked up): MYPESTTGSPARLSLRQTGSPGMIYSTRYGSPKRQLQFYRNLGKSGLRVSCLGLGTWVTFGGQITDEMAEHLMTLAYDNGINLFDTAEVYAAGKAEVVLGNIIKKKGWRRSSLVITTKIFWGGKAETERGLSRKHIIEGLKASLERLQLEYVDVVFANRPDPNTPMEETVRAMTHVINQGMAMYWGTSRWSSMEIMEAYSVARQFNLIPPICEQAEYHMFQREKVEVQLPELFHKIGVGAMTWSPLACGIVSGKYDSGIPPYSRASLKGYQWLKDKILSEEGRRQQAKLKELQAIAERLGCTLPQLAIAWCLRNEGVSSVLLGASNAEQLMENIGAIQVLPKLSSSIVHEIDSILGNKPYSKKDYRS
Assay [5] has the same target. Put plainly: KvBeta positive modulators, primary screen, biochemical, NADPH fluorescence (AID 623;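 active = NADPH fluorescence slope more negative than the mean of all samples by about 3 SD, 99.7% confidence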;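 note: fluorescence intensity change per second fitted from 20 to 320 s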). Particulars: Recombinant KvBeta, NADPH fluorescence decrease slope, 10 min; at 10 µM; stronger effect = lower value.
In assay [6] the target is Alpha-2C adrenergic receptor (Homo sapiens) (UniProt P18825). Briefly: modulators of alpha2C/GIRK thallium flux, primary screen, cell-based, HEK293 alpha2C/GIRK1/2 (AID 624;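 active = fluorescence slope after compound addition differing from the mean of all screened samples at 99.7% confidence, in either direction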;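 note: slope of fluorescence ratio to pre-addition baseline per second over 15 to 24 s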). Particulars: thallium flux BTC fluorescence, at 10 µM, actives lie on both sides.
Sequence of Alpha-2C adrenergic receptor (Homo sapiens) (P18825 whole entry, looked up): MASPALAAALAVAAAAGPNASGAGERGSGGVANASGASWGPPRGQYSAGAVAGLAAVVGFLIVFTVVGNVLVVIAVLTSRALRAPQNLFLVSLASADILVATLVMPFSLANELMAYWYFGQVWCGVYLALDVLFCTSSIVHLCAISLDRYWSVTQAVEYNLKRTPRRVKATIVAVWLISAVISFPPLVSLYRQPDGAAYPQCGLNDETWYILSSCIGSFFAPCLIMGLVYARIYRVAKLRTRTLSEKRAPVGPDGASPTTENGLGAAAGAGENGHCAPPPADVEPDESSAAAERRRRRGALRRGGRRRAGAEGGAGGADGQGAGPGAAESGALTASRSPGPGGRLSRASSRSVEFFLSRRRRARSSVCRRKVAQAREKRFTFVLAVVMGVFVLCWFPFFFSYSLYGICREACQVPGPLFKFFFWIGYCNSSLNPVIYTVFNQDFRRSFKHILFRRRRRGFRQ
A short description of assay [7]: inhibitors of Sendai virus-induced IRF3 signaling, primary screen, TLR/RLR signaling modifier project, cell-based, Sendai virus stimulus, luciferase, 10K MLSCN set (AID 602276).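 Note: firefly luciferase from ISG56 promoter only with Renilla not read in this screen; 0% = Sendai virus plus DMSO and 100% = medium plus DMSO without virus.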 The settings on record: HEK293 RL24 IRF3 luciferase reporter, at 10 µM, stronger effect = higher value. A general note: A reporter such as luciferase makes a cellular process visible.
The nature of assay [8]: inhibitors of poly I:C-induced TLR3 signaling, primary screen, cell-based, poly I:C stimulus, luciferase, 10K MLSCN set (AID 602277;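 active = inhibition of the reporter signal at or above 50%; inactive = inhibition below 50%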). Particulars: HEK293-TLR3 RL24 IRF3 luciferase reporter, at 10 µM, stronger effect = higher value.

The source made the active and inactive calls.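 Rule for the calls, unless noted: active = inhibition at or above 50% at 10 µM; inactive = inhibition below 50%.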

The term inhibition denotes the relative decrease from the control value, in per cent. As to `O=C(CN1CCCCCC1)OCCN=C1NS(=O)(=O)c2ccccc21`, in assay [1], the cell count is 384. Further, the inhibition in assay [1] is -1.9% (inactive); in assay [3], -187% (inactive); in assay [7] it was 9.82% (inactive); in assay [8], 8.03% (inactive). Further, the inhibition of aggregation in assay [2] is -3.1% (inactive). Moreover, the nuclei count was 62.4% in assay [2] and 133% in assay [3]. The fluorescence slope in assay [4] was -0.599 (inactive). Further, the NADPH fluorescence slope in assay [5] is -6.1e-06 (inactive). The slope in assay [6] is 0.00669 (inactive).

For `COCCCN(C)C1CCN(C(=O)Nc2ccc(F)cc2)CC1`, the cell count in assay [1] was 610. The inhibition is -1.3% (inactive) in assay [1], -49.7% (inactive) in assay [3], 11% (inactive) in assay [7] and 36.9% (inactive) in assay [8]. Also, the inhibition of aggregation in assay [2] was -8.7% (inactive). Moreover, the nuclei count in assay [2] is 108%; in assay [3] it was 102%. Further, the fluorescence slope in assay [4] was -0.582 (inactive). In assay [5], the NADPH fluorescence slope was -1.9e-06 (inactive). The slope in assay [6] was 0.00654 (inactive).

For the molecule `CC(C)[C@H](NC(=O)OC(C)(C)C)c1nnc(SCc2cccc(F)c2)o1`, the cell count in assay [1] came to 859. Moreover, the inhibition in assay [1] is 0% (inactive); in assay [3], -63.9% (inactive); in assay [7] it was 9.92% (inactive); in assay [8], 19.5% (inactive). Besides, the inhibition of aggregation in assay [2] is 15.1% (inactive). In addition, the results for the nuclei count in assay [2] and in assay [3] were 101% and 122%, respectively. Further, the fluorescence slope in assay [4] was -0.46 (inactive). Besides, the NADPH fluorescence slope in assay [5] is -4.1e-06 (inactive). Also, the slope in assay [6] is 0.00385 (inactive).

On to `c1ccc(OCc2nc3ccccc3[nH]2)cc1`, for which the cell count in assay [1] was 443. Further, the inhibition is -6.5% (inactive) in assay [1], -77.6% (inactive) in assay [3], -47.4% (inactive) in assay [7] and -118% (inactive) in assay [8]. Moreover, the inhibition of aggregation in assay [2] was 9.8% (inactive). For the same molecule, the nuclei count in assay [2] is 75.8%; in assay [3], 132%. Also, the fluorescence slope in assay [4] is -0.392 (inactive). In addition, in assay [5], the NADPH fluorescence slope is -5.8e-05 (inactive). The slope in assay [6] is 0.00568 (inactive).

In the case of `Cc1ccc(NC(=O)CC2C(=O)NC3CCCCC3N2C(=O)c2ccc(F)cc2)cc1C` (stereo not drawn), in assay [1], the cell count was found to be 461. For the same molecule, the inhibition is -10.3% (inactive) in assay [1], -55.7% (inactive) in assay [3], 12.1% (inactive) in assay [7] and 15.6% (inactive) in assay [8]. The inhibition of aggregation in assay [2] is -9.9% (inactive). For the same molecule, the nuclei count was determined as 123% in assay [2] and 178% in assay [3]. Further, the fluorescence slope in assay [4] is -0.478 (inactive). In addition, the NADPH fluorescence slope in assay [5] is 2.4e-05 (inactive). Further, the slope in assay [6] was 0.00684 (inactive).

As to `C=CCN1C(=O)CS/C1=N/c1nccs1`, the cell count in assay [1] came to 785. Further, the inhibition was -8.5% (inactive) in assay [1], -5.5% (inactive) in assay [3], 15.5% (inactive) in assay [7] and 14.3% (inactive) in assay [8]. The inhibition of aggregation in assay [2] is 3.5% (inactive). Moreover, the nuclei count in assay [2] is 107%; in assay [3] it was 101%. The fluorescence slope in assay [4] was -0.459 (inactive). Further, the NADPH fluorescence slope in assay [5] was -1.1e-05 (inactive). Besides, the slope in assay [6] was 0.00406 (inactive).

Regarding `Cc1nnc(SCCn2c(Br)nc3c2c(=O)n(C)c(=O)n3C)s1`, the cell count in assay [1] was 410. Moreover, the inhibition in assay [1] is 3.8% (inactive); in assay [3], -12% (inactive); in assay [7], -7.02% (inactive); in assay [8] it was -0.072% (inactive). Also, the inhibition of aggregation in assay [2] is 2% (inactive). Moreover, the values for the nuclei count in assay [2] and in assay [3] were 101% and 109%, respectively. The fluorescence slope in assay [4] was -0.374 (inactive). For the same molecule, the NADPH fluorescence slope in assay [5] is -1.8e-05 (inactive). Besides, the slope in assay [6] is 0.00518 (inactive).

`Cc1ccc(S(=O)(=O)NC(=O)c2cc(C)n(CCCn3ccnc3)c2C)cc1`: in assay [1], the cell count was 218. For the same molecule, the inhibition in assay [1] was -2.9% (inactive); in assay [3], -86.6% (inactive); in assay [7], 11.6% (inactive); in assay [8] it was 13.5% (inactive). Further, the inhibition of aggregation in assay [2] is 9.2% (inactive). The nuclei count stood at 92.3% in assay [2] and 108% in assay [3]. In assay [4], the fluorescence slope is -0.596 (inactive). In addition, the NADPH fluorescence slope in assay [5] was -2.4e-05 (inactive). The slope in assay [6] is 0.00417 (inactive).

With `O=C(c1ccco1)N1CCN(S(=O)(=O)c2ccc3c(c2)CCN3C(=O)C2CCC2)CC1`, the cell count in assay [1] was 600. For the same molecule, the inhibition in assay [1] is 1.2% (inactive); in assay [3] it was -53.2% (inactive); in assay [7], -18.7% (inactive); in assay [8] it was -87.3% (inactive). Moreover, the inhibition of aggregation in assay [2] was 22.2% (inactive). Also, the nuclei count in assay [2] turned out to be 97%; in assay [3], 115%. Also, the fluorescence slope in assay [4] is -0.425 (inactive). Moreover, the NADPH fluorescence slope in assay [5] was -3.6e-06 (inactive). Besides, in assay [6], the slope is 0.00394 (inactive).

Consider `Cc1ccccc1-c1nc(CS(=O)(=O)CC(=O)NCc2ccc3c(c2)OCO3)c(C)o1`, for which the cell count in assay [1] is 676. For the same molecule, the inhibition in assay [1] was -0.6% (inactive); in assay [3], -6.5% (inactive); in assay [7], 24.2% (inactive); in assay [8], 17% (inactive). The inhibition of aggregation in assay [2] is -60.8% (inactive). In addition, the nuclei count in assay [2] is 115%; in assay [3], 110%. Further, the fluorescence slope in assay [4] was -0.497 (inactive). For the same molecule, the NADPH fluorescence slope in assay [5] is -2.5e-05 (inactive). The slope in assay [6] was 0.0071 (inactive).

With `O=C(Cn1nc(-c2ccc3c(c2)OCCO3)ccc1=O)Nc1ccc(N2CCOCC2)cc1`, the cell count in assay [1] was found to be 270. Moreover, the inhibition is 11.8% (inactive) in assay [1], -60.3% (inactive) in assay [3], 2.21% (inactive) in assay [7] and 21% (inactive) in assay [8]. The inhibition of aggregation in assay [2] was -53.9% (inactive). The nuclei count in assay [2] was 90.7%; in assay [3], 111%. Also, the fluorescence slope in assay [4] is -0.429 (inactive). Besides, in assay [5], the NADPH fluorescence slope is -5.2e-05 (inactive). In addition, the slope in assay [6] is 0.00403 (inactive).

Turning to `COc1ccc(-c2nnc(-c3cccs3)o2)cc1OC`, the cell count in assay [1] was determined as 384. In addition, the inhibition in assay [1] was -0.2% (inactive); in assay [3], 67.8% (active); in assay [7], -76.7% (inactive); in assay [8], -170% (inactive). Moreover, in assay [2], the inhibition of aggregation is 6.2% (inactive). Further, the results for the nuclei count in assay [2] and in assay [3] were 99% and 94.7%, respectively. Further, the fluorescence slope in assay [4] is -0.343 (inactive). In addition, in assay [5], the NADPH fluorescence slope was 3e-05 (inactive). In addition, the slope in assay [6] was 0.00689 (inactive).

As for `Cc1cc(C(=O)Nc2ccccc2C#N)n(-c2ccccc2)n1`, in assay [1], the cell count was determined as 763. The inhibition in assay [1] was 7.7% (inactive); in assay [3] it was 27.3% (inactive); in assay [7], -2.18% (inactive); in assay [8], 20.7% (inactive). Moreover, in assay [2], the inhibition of aggregation is 19.6% (inactive). In addition, the nuclei count in assay [2] was 88.3%; in assay [3], 108%. Also, the fluorescence slope in assay [4] was -0.556 (inactive). For the same molecule, in assay [5], the NADPH fluorescence slope is 2.9e-05 (inactive). The slope in assay [6] is 0.00747 (inactive).
